Measurements from PubChem BioAssay (NCATS).
Results filed as inconclusive are left out. A number with no mark means an inactive call. Active and inactive are the calls of the source. The call rests on the fitted dose curve; in most records, active means well fitted inhibition curve with a large enough effect; inconclusive means small, poorly fitted or top-dose-only effect; inactive means flat fitted curve, though single readings scatter.

System: NIH3T3
Assay: Cytotoxic Profiling of Annotated Libraries Using Quantitative High-Throughput Screening (AID 1296008); further: nearly all actives have a fitted effect of over 60% in size
Settings: Five cell lines viability, CellTiter-Glo ATP luminescence, 48-72 h; max response: hits give low values
Method in brief: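 Cytotoxicity was measured as CellTiter-Glo ATP luminescence, read after 10 min at room temperature. Compound treatment of the cells lasted 48 or 72 hr at 37 degrees Celsius in a qHTS format.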
On the % scale 0 is the no-effect control and ±100 the full control effect; potency means the concentration at half of the fitted maximal effect.

Compound	max response [%]	Potency
COc1ccc(-c2nc(-c3ccc(-c4cccc(Cl)c4)o3)[nH]c2-c2ccc(OC)cc2)cc1	-19.3	–
COC(=O)[C@@]1(c2ccc(C)cc2)C[C@H]1CN1CCC(O)(c2ccccc2)CC1	-2.42	–
CC1CCC2(C(=O)O)CCC3(C)C(=CCC4C5(C)CCC(O)C(C)(CO)C5CCC43C)C2C1(C)O (centres undefined)	1.81	–
Clc1cc2c(NC3CCCC3)nnc(-c3ccncc3)c2cc1Cl	-2.41	–
CCC(COC)n1nnc2c(Nc3ccc(OC)cc3C)nc(C)cc21 (centres undefined)	2.01	–
CC(C)c1nnc(-c2ccc(-c3ccccc3)nc2)n1-c1cccc2nonc12	4.73	–
CC(=O)O[C@H]1[C@@H](O)[C@H](O[C@H]2[C@@H]3C=CO[C@@H](O[C@H]4O[C@@H](CO)[C@H](O)[C@@H](O)[C@@H]4O)[C@@H]3[C@@]3(CO)O[C@@H]23)O[C@@H](C)[C@@H]1OC(=O)/C=C/c1ccccc1	-6.79	–
CC(C)c1cc(C(=O)N2CC[C@@H](NC(=O)C3CC3)C2)n[nH]1	-14.5	–
CC[C@H](NC(=O)[C@H](CS(=O)(=O)CC1CC1)N[C@@H](c1ccc(F)cc1)C(F)(F)F)C(=O)C(=O)NC1CC1	-16	–
FC(F)(F)c1ccc(Nc2nc(-c3c(C(F)(F)F)nc4ccccn34)cs2)cc1	–	1.3 µM (active)
CNC(=O)c1cccc(-c2ccc3c(N4CCOC[C@@H]4C)nc(N4CCOC[C@@H]4C)nc3n2)c1	–	1.3 µM (active)
O=C(c1ccc(/C=C/c2n[nH]c3ccccc23)cc1)N1CCNCC1	–	4.61 µM (active)
COc1cc(C(=O)O)ccc1OC1OC(CO)C(O)C(O)C1O (centres undefined)	-5.21	–
CCC(C)C(=O)O[C@H]1CCC=C2C=C[C@H](C)[C@H](CC[C@@H](O)C[C@@H](O)CC(=O)O)[C@H]21 (some centres undefined)	-16.9	–
Cc1ccc(-c2ccc3c(ccc4sc5c(c43)NC[C@@H](C)NC5=O)n2)cn1	-0.392	–
CC1OC(OC2C(OC3C(O[C@H]4CC[C@@]5(C)C(CC[C@]6(C)C5C(=O)C=C5C7CC(C)(C)CC(O)[C@]7(C)CC[C@]56C)C4(C)C)OC(C(=O)O)C(O)C3O)OCC(O)C2O)C(O)C(O)C1O (some centres undefined)	-3.29	–
Cc1cccc(Oc2cnc(=O)[nH]c2)c1	-28.2	–
COC(=O)C[C@H]1C(C)(C)[C@H](OC(C)=O)C2CC3=C4CC(=O)O[C@@H](c5ccoc5)[C@]4(C)CCC3[C@@]1(C)C2=O (some centres undefined)	-4.77	–
COc1cc([C@H]2c3cc(O)c(OC)cc3C[C@@H](CO[C@@H]3O[C@H](CO)[C@@H](O)[C@H](O)[C@H]3O)[C@@H]2CO)ccc1O	-0.225	–
CC(C)(C)CCN1C[C@@H]2C(CNC(=O)c3cc(Cl)cc(Cl)c3)[C@@H]2C1 (some centres undefined)	-2.97	–
Cc1c[nH]c2nccc(Oc3c(F)cc(Nc4cc(Cl)nc(N)n4)cc3F)c12	–	10.3 µM (active)
CCC(C)C(=O)OC1CC(C)C=C2C=CC(C)C(CCC(O)CC(O)CC(=O)O)C21 (centres undefined)	-8.16	–
O=C(NOCC(O)CO)c1ccc(F)c(F)c1Nc1ccc(I)cc1F (centres undefined)	–	1.84 µM (active)
C=C1C[C@]23C[C@H]1CC[C@H]2C1=C[C@H]2OC(=O)[C@@](C)([C@H]1[C@@H]3C(=O)O)[C@H]2O	3.03	–
COc1cc(/C=C/C(=O)OC[C@H]2O[C@@](CO)(O[C@H]3O[C@H](CO)[C@@H](O)[C@H](O)[C@H]3O)[C@@H](OC(=O)/C=C/c3ccc(O)c(OC)c3)[C@@H]2O)ccc1O	0.754	–
CC(CCC1(O)OC2CC3C4CCC5CC(O[C@@H]6O[C@H](CO)[C@@H](O)[C@H](O)[C@H]6O[C@@H]6O[C@@H](C)[C@H](O)[C@@H](O)[C@H]6O)C(O)CC5(C)C4CCC3(C)C2C1C)CO[C@@H]1O[C@H](CO)[C@@H](O)[C@H](O)[C@H]1O (some centres undefined)	-21	–
CC1=C(C(=O)O)/C(=C\CO[C@@H]2O[C@H](CO)[C@@H](O)[C@H](O)[C@H]2O)C(OC(=O)/C=C/c2ccc(O)cc2)C1 (some centres undefined)	-19.1	–
Cn1c(=O)n(-c2ccc(C(C)(C)C#N)cc2)c2c3cc(C#Cc4cccnc4)ccc3ncc21	–	0.2 µM (active)
CN1CCN(C2CCC(n3cc(-c4ccc(Oc5ccccc5)cc4)c4c(N)ncnc43)CC2)CC1 (centres undefined)	–	0.326 µM (active)
